The structures appear in SMILES notation. Where “and” joins values, the source holds several entries; their conditions need not be identical. Identical values can stand only once. This is part of a sample that, as a whole, favours compounds with a hit. Of some 83,000 tested, about 20% had one in any assay.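 Compound tested at a single concentration for 48 hours in 96-well plates; a percent growth value below 10 was scored as active.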 A number with no mark means an inactive call. Calls of active or inactive are those of the source.

This test deals with A498 renal. Put plainly: NCI-60 one-dose screen, 48 h (100 = growth as untreated, 0 = no growth, -100 = all killed). The note with it: 10 µM unless noted.
As for `Cc1cc(Br)ccc1-n1cc(C#N)c(N)c1C(=O)c1ccc(Br)cc1`, the growth is 114%.

As to `CCCCCCN1C=C/C(=C\C(=O)n2ccc3ccccc32)c2ccccc21`, the growth is 97.5%.

In the case of `Cc1ccc(CSC2=C(Cl)CN(c3ccc(Cl)cc3)C2=O)cc1`, the growth was 113%.

Take `Clc1ccc(CSc2nnc(-c3ccc(Cl)cc3)n2-c2ccccc2)cc1`: the growth is 68%.

Consider `NS(=O)(=O)c1ccc(CCn2c(-c3ccc(C(=O)O)cc3)nc(-c3ccccc3)c2-c2ccccc2)cc1`, for which the growth is 102%.

Take `CC(=C(c1ccc(OCCCN(C)C)cc1)c1ccc(OCCCN(C)C)cc1)c1ccc(Cl)cc1`: the growth was 79.2%.

Take `CC[C@]12CC(C(=O)OC)=C3Nc4ccccc4[C@@]34CCN(C14)[C@@H]1c3cc4c(cc3O[C@@H]1[C@H]2O)NC1=C(C(=O)OC)C[C@@]2(CC)C3N(CC[C@@]143)C[C@H]1O[C@H]12` (stereo partly drawn): the growth is -46.1% (active).

Consider `Cc1ccc(-c2csc(N/N=C/c3cccs3)n2)cc1`, for which the growth is 116%.

For `CN1CCC[C@]2(C)[C@H]3CC[C@@H]4[C@@H]5[C@H]6OC[C@@]5(CCC6(C)C)CC[C@@]4(C)[C@]3(C)CC[C@H]2C1(C)C`, the growth is 90.1%.

With `O=S(=O)(Oc1ccc(-c2cn3ccoc3n2)cc1)c1cccc(C(F)(F)F)c1`, the growth is 88.8%.

Take `CC(Nc1c(C#N)cnc2ccc(-c3cncc(-c4n[nH]c(=O)o4)c3)cc12)c1ccccc1` (stereo not drawn): the growth is -6.1% (active).

With `C#CCN(C)CCCOc1ccc(NC(=O)CCCCCCCCC(=O)NO)cc1Cl`, the growth is 81.1%.

With `CCCc1cc2cc(-n3nc(CC)c4c3CC(C)(C)CC4=O)cc(NC3CCC(O)CC3)c2c(=O)[nH]1` (stereo not drawn), the growth was 37%.

In the case of `O=C(CN1CCN(c2cc(=O)[nH]c3ccc(F)cc23)CC1)N(c1ccccc1)c1ccccc1`, the growth is 83.7%.

`CN1CCN(c2ccc(Nc3nc(NCCCNS(=O)(=O)c4cccc(F)c4)c4sccc4n3)cc2)CC1`: the growth is 67.6%.

Consider `COc1ccc(C(=NNS(=O)(=O)c2ccc(C)cc2)c2ccccc2)cc1OC`, for which the growth is 98.3%.

As for `COc1ccc(/C=N/NC(=O)c2c(N)nn(C)c2Nc2ccccc2)cc1Oc1ccccc1`, the growth was 98.6%.

Turning to `C#C[C@]1(O)CC[C@H]2[C@@H]3CC=C4c5sc(NCc6ccccc6)nc5CC[C@]4(C)[C@H]3CC[C@@]21C`, the growth was 8.6% (active).

In the case of `Cc1cc(NS(=O)(=O)c2ccc(NC(=O)CSc3nc4ccccc4c(=O)n3-c3ccccc3)cc2)no1`, the growth was 99.6%.

With `CC(C)NC(=O)c1cc(-c2ccc(NC(=O)Nc3ccc(F)c(C(F)(F)F)c3)cc2)nc2cccnc12`, the growth was 89.7%.

As to `CCOC(=O)c1cccnc1Nc1ccc(NC(=O)Nc2ccc(Cl)c(C(F)(F)F)c2)cc1`, the growth is 41.3%.

Turning to `O=C(CSc1nc2ccccc2c(=O)n1-c1ccc(S(=O)(=O)Nc2ccc(Cl)nn2)cc1)Nc1ccc(S(=O)(=O)Nc2ccc(Cl)nn2)cc1`, the growth was 104%.

For `COc1cc(-c2nc(-c3ccccc3)[nH]c2-c2ccnc(NCCCNS(=O)(=O)c3ccc(C(F)(F)F)cc3)n2)ccc1Cl`, the growth is 40% and 64.3%.

In the case of `Cc1csc(/N=C(N)/N=C(\N)c2cccc(C#N)c2)n1`, the growth is 69.4%.

With `CC[C@]12C=CCN3CC[C@]4(C(=C(C(=O)OC)C1)Nc1cc5c(cc14)[C@@H]1[C@H](O5)[C@@H](O)[C@@]4(CC)CC(C(=O)OC)=C5Nc6cc(O)ccc6[C@@]56CCN1C46)C32` (stereo partly drawn), the growth is -71.8% (active).

Turning to `COc1ccc(OC)c(CCn2cncc2-c2c[nH]c3ccc(Cl)cc23)c1`, the growth was 44.8%.

On to `Cc1ccc(-c2cc3nc(C(Cl)Cl)nc(-c4ccc(S(=O)(=O)N(C)C)cc4)n3n2)cc1`, for which the growth is 101%.

`CC1=C(C)C(=O)C(Nc2cccc(C(=O)OC(C)(C)C)c2)=C(Cl)C1=O`: the growth is 59.8%.

As for `COC(=O)c1ccc(NC2=C(Cl)C(=O)C(C)=C(C)C2=O)cc1`, the growth is 58.6%.

With `Cc1nc(/N=C(N)/N=C(\N)c2cccc(Br)c2)sc1C`, the growth was 43.5%.

Consider `COC(=O)c1cccc(NC2=C(Cl)C(=O)c3nc(C)ccc3C2=O)c1`, for which the growth was 71%.

Take `CN(C)c1ccc(/C=N/Nc2nc(N/N=C/c3ccc(N(C)C)cc3)nc(N3CCCCC3)n2)cc1`: the growth is 115%.

As for `OCC(Nc1ncnc2ccc(-c3cnc4cnccn34)cc12)c1ccccc1` (stereo not drawn), the growth was 76.4%.

In the case of `COc1ccc(-c2cc(-c3ccc(N4CCOCC4)cc3)n3c(n2)nc2ccccc23)cc1OC`, the growth is 63%.

Consider `CCOC(=O)c1c(NC(=O)c2cccc(C(F)(F)F)c2)sc2c1CCC(=O)C2`, for which the growth is 106%.

Regarding `CCOC(=O)C(=O)Nc1ccc2c(ccn2C(=O)c2cccc(F)c2)c1`, the growth was 84.2%.

For the molecule `CCOc1cccc(/C(N)=N/C(N)=N/c2nc3ccccc3s2)c1`, the growth is 115%.

On to `Cc1ccc2c(n1)C(=O)C(Cl)=C(Nc1cccc(C(F)(F)F)c1)C2=O`, for which the growth was 86%.
